Experimental findings from PubChem BioAssay (NCATS) are described below.

Records with an inconclusive call do not appear. Calls of active or inactive are those of the source. Calls come from the whole dose curve; as a rule, active = well fitted curve in the direction sought with a large enough effect; inconclusive = small, poorly fitted or top-dose-only effect, or another doubt; inactive = no such curve, though single readings can be large; an effect the other way counts as inactive or inconclusive.

Assay [1] in a line: Quantitative High-Throughput drug screen in 47 multiple myeloma cell lines against the NCATS MIPE library collection: FR4_PLB cell viability assay (AID 1918924; note: nearly all actives have a fitted effect of over 35% in size). The procedure, abridged:
(§1)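 CellTiter-Glo luminescence (ATP) after 48 h compound exposure, 37C/5% CO2; 500 cells/well; MIPE 4.0 approved/investigational drugs pinned in; DMSO = 100%, media only = 0% viability.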

Assay [2] is described as follows: Quantitative High-Throughput drug screen in 47 multiple myeloma cell lines against the NCATS MIPE library collection: AMO1_DSMZ cell viability assay (AID 1918927; note: nearly all actives have a fitted effect of over 30% in size). The procedure, abridged: (§2)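 We plated 500 myeloma cells per well, pinned in MIPE 4.0 compounds, and incubated for 48 hours at 37C. ATP was then quantified with CellTiter-Glo, with DMSO and media-only wells defining 100% and 0%.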

A short description of assay [3]: Quantitative High-Throughput drug screen in 47 multiple myeloma cell lines against the NCATS MIPE library collection: ARD_JJKsccE7 cell viability assay (AID 1918929). The procedure, abridged:
as §2

Assay [4] in a line: Quantitative High-Throughput drug screen in 47 multiple myeloma cell lines against the NCATS MIPE library collection: Karpas620_DSMZ cell viability assay (AID 1918959). Note: nearly all actives have a fitted effect of over 30% in size. Put shortly:
as §1

The nature of assay [5]: Quantitative High-Throughput drug screen in 47 multiple myeloma cell lines against the NCATS MIPE library collection: KMM1_JCRB cell viability assay (AID 1918960). Note: nearly all actives have a fitted effect of over 30% in size. The procedure, abridged: (§3)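 ATP readout (CellTiter-Glo), 48 h drug incubation, 37 °C/5% CO2, 500 cells per well; normalisation to DMSO (100%) and media-only (0%) controls.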
Assay [6] is described as follows: Quantitative High-Throughput drug screen in 47 multiple myeloma cell lines against the NCATS MIPE library collection: JJN3_DSMZ cell viability assay (AID 1918966; note: nearly all actives have a fitted effect of over 50% in size). Put shortly:
as §2

Assay [7] in a line: Quantitative High-Throughput drug screen in 47 multiple myeloma cell lines against the NCATS MIPE library collection: ARP1_JJKsccF8 cell viability assay (AID 1918928; note: nearly all actives have a fitted effect of over 40% in size). Put shortly:
as §3

A short description of assay [8]: Quantitative High-Throughput drug screen in 47 multiple myeloma cell lines against the NCATS MIPE library collection: KHM11_PLB cell viability assay (AID 1918962). Note: nearly all actives have a fitted effect of over 35% in size. Put shortly: as §1
Assay [9] in a line: Quantitative High-Throughput drug screen in 47 multiple myeloma cell lines against the NCATS MIPE library collection: JIM3_ECACC cell viability assay (AID 1918963; note: nearly all actives have a fitted effect of over 35% in size). Put shortly: as §1
A short description of assay [10]: Quantitative High-Throughput drug screen in 47 multiple myeloma cell lines against the NCATS MIPE library collection: H1112_PLB cell viability assay (AID 1918967; note: nearly all actives have a fitted effect of over 30% in size). Put shortly: as §2
A short description of assay [11]: Quantitative High-Throughput drug screen in 47 multiple myeloma cell lines against the NCATS MIPE library collection: Delta47_JCRB cell viability assay (AID 1918925; note: nearly all actives have a fitted effect of over 45% in size). The procedure, abridged:
as §2

The nature of assay [12]: Quantitative High-Throughput drug screen in 47 multiple myeloma cell lines against the NCATS MIPE library collection: INA6_PLB cell viability assay (AID 1918965; note: nearly all actives have a fitted effect of over 55% in size). Put shortly: (§4)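 Myeloma cells (500 per well) were exposed to MIPE 4.0 compounds by pin transfer and incubated 48 hours at 37C, 5% CO2. Viability was read as ATP by CellTiter-Glo luminescence, normalised to DMSO (100%) and media-only (0%) wells.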

Assay [13] can be described thus: Quantitative High-Throughput drug screen in 47 multiple myeloma cell lines against the NCATS MIPE library collection: EJM_DSMZ cell viability assay (AID 1918926; note: nearly all actives have a fitted effect of over 30% in size). The procedure, abridged: as §2
Assay [14] in a line: Quantitative High-Throughput drug screen in 47 multiple myeloma cell lines against the NCATS MIPE library collection: Karpas417_ECACC cell viability assay (AID 1918961). To be noted: Karpas417 myeloma viability, CellTiter-Glo ATP luminescence, 48 h; viability (% of DMSO): at 45.8 µM (top of the series). Put shortly:
as §4
A general note: ATP-based viability assays read luminescence as a measure of living cells.

Assay [15] in a line: Quantitative High-Throughput drug screen in 47 multiple myeloma cell lines against the NCATS MIPE library collection: JIM1_ECACC cell viability assay (AID 1918964). The procedure, abridged:
as §2
Potency is the fitted concentration of half-maximal effect.

As for `O=C(O)Cc1cccc(OCCCN(Cc2cccc(C(F)(F)F)c2Cl)CC(c2ccccc2)c2ccccc2)c1`, the Potency entry in assay [1], in [2], in assay [3], in assay [4] and in [5] was “inactive” each time. In addition, the Potency in assay [6] was 5.26 µM (active).
As to `NCc1c[nH]c(=S)n1[C@H]1CCc2c(F)cc(F)cc2C1`, the Potency was 14.8 µM (active) in assay [1], 20.9 µM (active) in assay [2], 18.7 µM (active) in assay [7] and 26.4 µM (active) in [3].
As to `CCC(=C(CC)c1ccc(O)cc1)c1ccc(O)cc1`, the Potency in assay [1] is 8.33 µM (active); in [4], 16.6 µM (active); in assay [5], 18.7 µM (active); in assay [6], 9.35 µM (active); in assay [10], 18.7 µM (active). The Potency result in assay [8] and in assay [9] was “inactive” each time.
For the molecule `COc1ccc2nc3cc(Cl)ccc3c(Nc3cc(CN4CCCC4)c(O)c(CN4CCCC4)c3)c2n1`, the Potency is 23.5 µM (active) in [1]; 16.6 µM (active) in [11]; 29.6 µM (active) in [7]; 20.9 µM (active) in [8]; 7.43 µM (active) in assay [12]; 18.7 µM (active) in [10].
Regarding `CCNC(=O)[C@H]1O[C@@H](n2cnc3c(N)nc(NCCc4ccc(CCC(=O)O)cc4)nc32)[C@H](O)[C@H]1O`, the Potency result in assay [1], in [3], in assay [4], in assay [5], in assay [9] and in assay [15] was “inactive” each time. Besides, in assay [10], the Potency entry was “inactive”. Also, the Potency in [13] was 0.0332 µM (active); in [2], 0.105 µM (active); in [14], 0.0296 µM (active); in assay [8], 0.0469 µM (active); in assay [12], 0.209 µM (active); in assay [6], 0.059 µM (active).
As to `CC(O)=C(C#N)C(=O)Nc1ccc(C(F)(F)F)cc1`, the Potency was 16.6 µM (active) in assay [1]; 18.7 µM (active) in assay [11]; 6.62 µM (active) in assay [2]; 23.5 µM (active) in [9]; 26.4 µM (active) in assay [12]. The Potency result in [4] and in assay [5] was “inactive” in each case.
`CC(C)c1c(C(=O)Nc2ccccc2)c(-c2ccccc2)c(-c2ccc(F)cc2)n1CC[C@H](O)C[C@@H](O)CC(=O)O`: the Potency in [1] is 14.8 µM (active); in assay [7], 18.7 µM (active); in assay [8], 18.7 µM (active); in [9], 14.8 µM (active); in assay [12], 8.33 µM (active). In addition, the Potency entry in assay [2] and in assay [4] was “inactive” throughout.
In the case of `O=C(Nc1ccccc1)Nc1ccc(-c2ccc(C(=O)[C@H]3CCC[C@H]3C(=O)O)cc2)cc1`, the Potency entry in assay [1], in [11], in assay [8], in assay [9], in assay [12] and in [10] was “inactive” throughout. In addition, the Potency in assay [5] is 7.43 µM (active); in [6], 3.72 µM (active).
On to `CO[C@H]1C=CO[C@@]2(C)Oc3c(C)c(O)c4c(O)c(c(C=NN5CCN(C)CC5)c(O)c4c3C2=O)NC(=O)C(C)=CC=C[C@H](C)[C@H](O)[C@@H](C)[C@@H](O)[C@@H](C)[C@H](OC(C)=O)[C@H]1C`, for which the Potency result in [1], in assay [3], in assay [4], in [5] and in [10] was “inactive” in each case. Also, the results for the Potency in assay [2] and in [6] were 5.98 µM (active) and 1.19 µM (active), respectively.
In the case of `CN[C@@H]1[C@@H](O)[C@@H](O[C@@H]2[C@@H](O)[C@H](O[C@H]3O[C@H](CN)[C@@H](O)[C@H](O)[C@@H]3O)[C@@H](N)C[C@@H]2NC(=O)[C@@H](O)CN)OC[C@]1(C)O`, the Potency entry in assay [1], in [13], in [2], in assay [3], in [4] and in assay [5] was “inactive” each time. The Potency result in assay [14], in [15], in assay [12] and in assay [6] was “inactive” in each case.
As to `C[C@]12CCC3=C4CCC(=O)C=C4CC[C@@H]3[C@H]1CC[C@@]2(O)CC#N`, the Potency result in assay [1], in assay [11], in assay [13], in assay [7], in [8] and in assay [9] was “inactive” in each case. The Potency result in [10] is “inactive”.
Take `C[C@]12C=CC(=O)C=C1CC[C@@H]1[C@@H]2[C@@H](O)C[C@@]2(C)[C@@H]1CC[C@]2(O)C(=O)CO`: the Potency entry in assay [1], in [13], in assay [9] and in assay [10] was “inactive” each time. Also, the Potency in assay [5] is 0.209 µM (active); in assay [12], 5.9 µM (active).
Regarding `C[C@@H]1[C@H](C)CC[C@]2(C(=O)O)CC[C@]3(C)C(=CC[C@@H]4[C@@]5(C)CC[C@H](O)C(C)(C)[C@H]5CC[C@]43C)[C@@H]12`, the Potency in assay [1] and in assay [7] was 42.9 µM (active) each time. For the same molecule, the Potency result in assay [2], in [3], in [4], in assay [5], in assay [8] and in assay [10] was “inactive” in each case.
Take `OC[C@H]1O[C@@H](OCCc2ccc(O)cc2)[C@H](O)[C@@H](O)[C@H]1O`: the Potency result in assay [1], in [13], in assay [2], in assay [4], in [5] and in [8] was “inactive” each time. For the same molecule, the Potency entry in assay [9] and in assay [15] was “inactive” in each case.
In the case of `COc1ccc(-c2cc(=O)c3c(O)cc(O[C@@H]4O[C@H](CO[C@@H]5O[C@@H](C)[C@H](O)[C@@H](O)[C@@H]5O)[C@@H](O)[C@H](O)[C@@H]4O)cc3o2)cc1O`, the Potency result in assay [1], in [2], in [7], in [3] and in assay [5] was “inactive” throughout. Further, the Potency is 14.8 µM (active) in assay [11], 16.6 µM (active) in assay [9], 26.4 µM (active) in assay [12] and 13.2 µM (active) in assay [10].
For the molecule `CCCCCCOC(=O)N=C(N)c1ccc(NCc2nc3cc(C(=O)N(CCC(=O)OCC)c4ccccn4)ccc3n2C)cc1`, the Potency is 23.5 µM (active) in assay [1]; 16.6 µM (active) in assay [11]; 14.8 µM (active) in assay [3]; 7.43 µM (active) in assay [4]; 16.6 µM (active) in assay [5]; 8.33 µM (active) in [15]. For the same molecule, the Potency is 16.6 µM (active) in [12] and 18.7 µM (active) in [6].
Take `CC[C@H](NC(=O)[C@H](C)NC)C(=O)N1C[C@@H](O)C[C@H]1Cc1c(-c2[nH]c3cc(F)ccc3c2C[C@H]2C[C@H](O)CN2C(=O)[C@H](CC)NC(=O)[C@H](C)NC)[nH]c2cc(F)ccc12`: the Potency result in assay [1], in assay [8] and in assay [6] was “inactive” each time. For the same molecule, the Potency in assay [11] was 16.6 µM (active); in assay [3], 9.35 µM (active); in assay [5], 14.8 µM (active); in assay [9] it was 1.48 µM (active); in [12], 11.8 µM (active); in assay [10] it was 11.8 µM (active).
